Compound activity from PubChem BioAssay.
PRMT1 FP inh = PRMT1 methyltransferase inhibitors, primary screen, biochemical, fluorescence polarization; inhibition, % at 2.79 µM; 370,000 tested, 1.3% active; Protein arginine N-methyltransferase 1 (Homo sapiens), Q99873; recombinant PRMT1, activity-based probe fluorescence polarization;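 active = inhibition above about 21% made by adding two undisclosed values, limit read from the data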
PAD4 inh = human PAD4 inhibitors, primary screen, biochemical, fluorescence polarization, 1536-well format. inhibition, % at 6.36 µM. 330,000 tested, 0.41% active. recombinant PAD4, RCA probe fluorescence polarization. AID 485272, 2010;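 active = percent inhibition above a cutoff equal to the mean of all tested compounds plus 3 SD, cut at about 15% in these data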
Target sequence (Q9UM07 whole entry, looked up): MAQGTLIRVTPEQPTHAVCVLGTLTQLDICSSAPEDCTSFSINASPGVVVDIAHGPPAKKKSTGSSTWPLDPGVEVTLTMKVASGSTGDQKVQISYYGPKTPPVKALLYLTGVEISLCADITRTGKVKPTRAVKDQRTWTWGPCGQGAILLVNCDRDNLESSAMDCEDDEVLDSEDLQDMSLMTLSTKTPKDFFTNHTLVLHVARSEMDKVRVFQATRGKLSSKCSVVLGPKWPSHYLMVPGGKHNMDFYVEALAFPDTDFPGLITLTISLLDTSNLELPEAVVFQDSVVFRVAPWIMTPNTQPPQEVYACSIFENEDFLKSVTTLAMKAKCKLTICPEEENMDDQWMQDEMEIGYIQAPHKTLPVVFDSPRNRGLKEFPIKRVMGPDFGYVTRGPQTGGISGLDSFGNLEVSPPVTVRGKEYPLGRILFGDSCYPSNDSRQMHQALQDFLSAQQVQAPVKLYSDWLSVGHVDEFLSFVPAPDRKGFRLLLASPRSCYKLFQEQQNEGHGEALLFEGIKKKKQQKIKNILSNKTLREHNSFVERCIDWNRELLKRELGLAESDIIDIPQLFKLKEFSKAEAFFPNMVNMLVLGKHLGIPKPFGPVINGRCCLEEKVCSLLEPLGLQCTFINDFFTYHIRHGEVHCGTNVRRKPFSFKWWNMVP
TCR CD3 inh = inhibitors of human TCR-CD3 interaction, primary screen, biochemical, fluorescence, TAMRA-labeled TCR probe | AID 651800, 2012 | T-cell receptor (TCR) | 360,000 tested, 0.37% active | inhibition, % at 9.4 µM; in the data active = inhibition above about 19%;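 note: recombinant mutant TCR 2C K166C tagged with TAMRA read by polarization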
SIAE inh = human SIAE inhibitors, primary screen, biochemical, fluorescence polarization, FP-Rh probe, 1536-well HTS. inhibition, % at 9.66 µM. Sialate O-acetylesterase (Homo sapiens), Q9HAT2. 370,000 tested, 0.69% active. SIAE FP-Rh probe binding;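 active = inhibition above a cutoff: mean of compounds within the control limits plus 3 SD of those, cut at about 17% in these data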
PME-1 primary = PME-1 inhibitors via competitive probe labeling, primary screen, biochemical, fluorescence polarization, FP-Rh probe, HTS; 320,000 tested, 0.53% active; Protein phosphatase methylesterase 1 (Homo sapiens), Q9Y570; recombinant PME-1; inhibition, % at 5.9 µM;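 active = inhibition above the campaign mean of all compounds plus 3 SD, cut at about 26% in these data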;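 note: competitive labeling of PME-1 active site by serine hydrolase directed probe; inhibitors block probe labeling so polarization falls and inhibition rises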
Fam108B inh = mouse Fam108B serine hydrolase inhibitors, primary screen, counter-screen for RBBP9 inhibitor project, biochemical, fluorescence polarization; recombinant Fam108B, FP-Rh probe fluorescence polarization; inhibition, % at 9.51 µM; 300,000 tested, 0.33% active; AID 1947, 2009;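 active = inhibition above the screen mean inhibition plus 3 SD, computed separately per campaign, cut at about 18% in these data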;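 note: inhibitors lower polarization as less probe binds the enzyme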
PRMT1 inh conf = PRMT1 methyltransferase inhibitors, confirmation, biochemical, fluorescence polarization, triplicate. inhibition, % at 2.79 µM. recombinant His-PRMT1, activity-based probe fluorescence polarization. AID 687036, 2013. shares compounds with PRMT1 FP inh. 3,300 tested, 42% active;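 active = mean inhibition across replicates above the hit cutoff derived for the earlier primary screen, cut at about 22% in these data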
Each line names hits and unclear results; the compound was inactive in the other large screens (follow-up assays come after a bar, where shown). This is a sample that favours compounds with a hit; in the whole collection about 2.6% have one here.

COc1cccc(N2C(=O)CC(N3CCC(c4nc5ccccc5[nH]4)CC3)C2=O)c1 (centres undefined)	PRMT1 FP inh 60 | PRMT1 inh conf inactive
COC(=O)CSCc1nc2ccccc2[nH]c1=O	PRMT1 FP inh 34 | PRMT1 inh conf 55
CC(=O)c1cccc(S(=O)(=O)NC2CCCCCC2)c1	none
Cc1nc2ccccn2c1C(O)(c1ccccc1)c1ccccc1	none (no result: PAD4 inh, TCR CD3 inh, PME-1 primary, Fam108B inh)
CC(=O)Oc1ccc(N2C(=O)C3C4C=CC(O4)C3C2=O)cc1 (centres undefined)	PRMT1 FP inh 95 | PRMT1 inh conf 27
COc1ccc(S(=O)(=O)Nc2ccc(O)c(Sc3ncn[nH]3)c2)cc1	none
CN(Cc1ccccc1)C(=O)OCc1cn(Cc2cccc(Cl)c2)nn1	none (no result: PAD4 inh, TCR CD3 inh, PME-1 primary, Fam108B inh)
CCOC(=O)C1Nc2ccccc2C2c3ccccc3CC12 (centres undefined)	none
N#Cc1ccccc1N1CCN(C(=O)C2CCN(c3ncnc4c3sc3cccc(F)c34)CC2)CC1	none (no result: PAD4 inh, TCR CD3 inh, PME-1 primary, Fam108B inh)
COc1ccc(N(C)C(=O)Nc2ccc3nsnc3c2)cc1	none (no result: PAD4 inh, PME-1 primary, Fam108B inh)
Cc1cc2nc(/C=C/c3nc4cc(C)c(C)cc4[nH]3)[nH]c2cc1C	none
CN1C2=N[C@@H](c3cccc(C(F)(F)F)c3)CC(=O)N2/C(=C\c2ccccc2)[C@H]1c1ccccc1	PRMT1 FP inh 55 (no result: PAD4 inh, TCR CD3 inh, PME-1 primary, Fam108B inh) | PRMT1 inh conf 47
CC(=O)N(\C=C/C=C/C=C1\Sc2ccccc2C1=O)c1ccccc1	PRMT1 FP inh 46 | PRMT1 inh conf 26
COc1ccc(CNC(=O)CSc2nccn(-c3ccc(F)c(F)c3)c2=O)cc1	PRMT1 FP inh 32.8 | PRMT1 inh conf 26.6
COc1cccc(-n2c(=S)sc3c(=O)n(-c4ccccc4OC)c(=S)[nH]c32)c1	PRMT1 FP inh 82 | PRMT1 inh conf inactive
CC(=O)c1sc(N/N=C\c2cccc(Br)c2)nc1C	none
CC(=Nc1ccc(C)cc1C)c1sc2ccccc2c1O	PRMT1 FP inh 27 | PRMT1 inh conf inactive
NC(=O)c1ccc(SCC(=O)OCC(=O)NCc2ccco2)c([N+](=O)[O-])c1	PRMT1 FP inh 26.1 | PRMT1 inh conf inactive
CC1(C(=O)CSc2nc3ccccc3[nH]2)CCC(=O)O1 (centres undefined)	PRMT1 FP inh 60 | PRMT1 inh conf 41
COc1ccc(C(=O)CC(=O)c2ccc(C(C)(C)C)cc2)cc1	none (no result: PAD4 inh, PME-1 primary, Fam108B inh)
Cc1sc2nc(COC(=O)CNC(=O)c3ccccc3Cl)[nH]c(=O)c2c1C	none (no result: PAD4 inh, TCR CD3 inh, PME-1 primary, Fam108B inh)
O=C(Nc1ccccc1)C(Cl)C(=O)c1ccccc1 (centres undefined)	PRMT1 FP inh 61.9 | PRMT1 inh conf 79.0
CCNC(=S)Nc1ccc(Cl)cc1	none
CC(C)(C)CCNc1nc(-c2ccccn2)nnc1-c1ccccc1	none (no result: PAD4 inh, TCR CD3 inh, PME-1 primary, Fam108B inh)
Cc1cccc(N2C(=O)CC(N3CCC(c4nc5ccccc5[nH]4)CC3)C2=O)c1 (centres undefined)	PRMT1 FP inh 47 | PRMT1 inh conf inactive
CCS(=O)(=O)Nc1ccc2c(c1)C(=O)N(C)[C@@H]1CC[C@H](CC(=O)N3CCCCC3)O[C@H]1CO2	none (no result: PAD4 inh, TCR CD3 inh, PME-1 primary, Fam108B inh)
CC(C)(C)Sc1ccc(N)nc1	PRMT1 FP inh 36.3 | PRMT1 inh conf inactive
COc1ccc(C(=O)CC(Sc2ccccc2N)c2ccc(OC)cc2)cc1 (centres undefined)	PRMT1 FP inh 59 (no result: PAD4 inh, PME-1 primary, Fam108B inh) | PRMT1 inh conf 29
Cc1cc(C(=O)CCC(=O)N(C)CC(=O)Nc2c(Cl)cccc2Cl)c(C)s1	PRMT1 FP inh 28 | PRMT1 inh conf inactive
O=C(CSc1nnc(COc2ccccc2)n1Cc1ccco1)NCc1ccco1	PRMT1 FP inh 29 | PRMT1 inh conf inactive
N#Cc1c(N)sc(=S)c2c1CCCC2	PRMT1 FP inh 28 | PRMT1 inh conf inactive
COC(=O)[C@]12C[C@H](CC(=O)NCC34CC5CC(CC(C5)C3)C4)C(=O)N(Cc3cccc4ccccc34)C1=C[C@H](C1CCCC1)O[C@@H]2C	none (no result: PAD4 inh, TCR CD3 inh, PME-1 primary, Fam108B inh)
COC(=O)[C@]12C[C@H](CC(=O)NCc3cccc4ccccc34)C(=O)N(Cc3cccc4ccccc34)C1=C[C@H](C(C)C)O[C@@H]2C1CC1	none (no result: PAD4 inh, TCR CD3 inh, PME-1 primary, Fam108B inh)
COC(=O)c1ccc(NC(=O)c2nc(S(=O)(=O)Cc3cccc(C)c3)ncc2Cl)cc1	PRMT1 FP inh 52 | PRMT1 inh conf 38
O=C1c2ccc3c4c(ccc(c24)C(=O)N1c1cccc(O)c1)CC3	none
NC(=O)c1ccc(SCC(=O)OCC(=O)NC2CCCCCCC2)c([N+](=O)[O-])c1	PRMT1 FP inh 65.2 (no result: Fam108B inh) | PRMT1 inh conf 29.9
Cc1c(N2C(=O)/C(=C\C3CC=CCC3)SC2=S)c(=O)n(-c2ccccc2)n1C (centres undefined)	PRMT1 FP inh 43.0 | PRMT1 inh conf 25.4
CCNC(=S)Nc1cc(-c2ccc(Cl)cc2)[nH]n1	PRMT1 FP inh 43.6 | PRMT1 inh conf 28.6
CC(C)(C)c1ccc(Oc2ccc(NC(=O)c3ccco3)cn2)cc1	PRMT1 FP inh 29 | PRMT1 inh conf inactive
COC(=O)c1ccc2c(C3(c4c[nH]c5ccccc45)CCN(C(=O)OC(C)(C)C)CC3)c[nH]c2c1	none (no result: PAD4 inh, TCR CD3 inh, PME-1 primary, Fam108B inh)
Nc1c(C(=O)Nc2ccc(F)cc2)sc2nc(-c3ccco3)ccc12	PRMT1 FP inh 44, PME-1 primary 58 | PRMT1 inh conf 30
Cc1cc(NC(=O)CSc2nnc(COc3ccccc3)n2Cc2ccco2)no1	none
COc1ccc(N(C(=O)C2CCCCC2)S(=O)(=O)c2cccc3cccnc23)cc1	none
COc1cccc(CO[C@H]2C=C[C@@H](c3ccccc3)O[C@@H]2COC(C)=O)c1	none (no result: PAD4 inh, TCR CD3 inh, PME-1 primary, Fam108B inh)
COC(=O)[C@]12C[C@H](CC(=O)N3CCCCC3)C(=O)N(Cc3ccc(Cl)cc3Cl)C1=C[C@H](COCc1ccccc1)O[C@@H]2C	none (no result: PAD4 inh, TCR CD3 inh, PME-1 primary, Fam108B inh)
C=CCN1C(=O)[C@H](CC(=O)NCc2ccc(C)o2)[C@@]2(C(=O)OCC)CCCC=C12	none (no result: PAD4 inh, TCR CD3 inh, PME-1 primary, Fam108B inh)
O=C(NC1=NCCS1)c1csc2ccccc12	PRMT1 FP inh 27.1 | PRMT1 inh conf inactive
N#Cc1ccc(NC(=O)CSc2nc3[nH]c(=O)cc(O)c3s2)cc1	none (no result: Fam108B inh)
O=C1CN(/N=C/c2ccc([N+](=O)[O-])o2)C(=O)N1	PRMT1 FP inh 30 | PRMT1 inh conf inactive
Cc1ccc2nc(N(CCCN(C)C)C(=O)c3ccc4ncsc4c3)sc2c1	PRMT1 FP inh 28 | PRMT1 inh conf inactive
O=C(CNc1ccc(F)cc1)c1ccccc1	none
C=CCN1[C@H](Cc2ccccc2)COc2cccc(N3CCSCC3)c2S1(=O)=O	none (no result: PAD4 inh, TCR CD3 inh, PME-1 primary, Fam108B inh)
CC1(c2ccccc2)CC(=O)N(c2ccc(NC(=O)c3ccccn3)cc2Cl)C1=O (centres undefined)	none (no result: PAD4 inh, TCR CD3 inh, PME-1 primary, Fam108B inh)
CCOC(=O)c1c(N)sc(N)c1C(=O)OCC	PRMT1 FP inh 31 | PRMT1 inh conf 56
CN(C)CCNc1ccc2nnn3c4ccc(O)cc4c(=O)c1c23	none (no result: PAD4 inh, PME-1 primary, Fam108B inh)
O=C(N/N=C/c1cccnc1)c1cc2ccccc2o1	none
